Shiga inhibitor: Shiga toxin inhibition; inhibition, % at 38.7 µM; Vero cells, Shiga toxin protein synthesis inhibition reporter; AID 2315; hit rate 9.2% among 290,000; in the data active = inhibition mostly above about 28%, no sharp cut-off; inactive = mostly below about 43%
Pf growth 48h: P. falciparum growth inhibition at 48 hours (one generation); Potency, µM (highest dose often 28.7 µM), actives largely listed as inhibitors; hit rate 5.9% among 310,000; AID 504832; P. falciparum luciferase growth in erythrocytes, 48 h
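Luciferase-expressing P. falciparum in infected erythrocytes (2% hematocrit, 0.1% parasitemia final) in RPMI 1640/0.5% Albumax were exposed to compound for 48 hours at 37 C, 5% CO2; growth read as luminescence.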
FBPA Giardia inh: blocks Giardia fructose-bisphosphate aldolase activity | hit rate 0.71% among 290,000 | purified Giardia FBPA | Potency, µM (series often up to 59.6 µM), actives largely listed as inhibitors; note: nearly all actives have a fitted effect of over 55% in size
Target sequence (A8B2U2 whole entry, looked up): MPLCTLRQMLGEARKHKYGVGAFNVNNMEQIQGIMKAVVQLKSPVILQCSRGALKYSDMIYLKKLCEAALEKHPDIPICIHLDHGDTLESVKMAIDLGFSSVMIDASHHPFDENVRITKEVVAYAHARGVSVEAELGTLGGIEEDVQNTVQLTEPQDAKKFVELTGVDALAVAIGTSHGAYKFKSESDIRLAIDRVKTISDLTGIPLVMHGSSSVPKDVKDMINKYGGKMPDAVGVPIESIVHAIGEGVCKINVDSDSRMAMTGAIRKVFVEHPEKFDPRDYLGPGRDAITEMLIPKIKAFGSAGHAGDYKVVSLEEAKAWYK
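40 nM FBPA preincubated 10 min at RT with compound (up to 57.5 uM final), then substrate plus GAPDH/TPI/NAD/arsenate coupling and diaphorase/resazurin added. Fluorescence read after 20 min at RT, 525/598 nm.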
Pf growth 96h: P. falciparum growth inhibition at 96 hours; P. falciparum luciferase reporter growth, 96 h; Potency, µM (titrated, usually from 28.7 µM), actives largely listed as inhibitors; hit rate 6.9% among 320,000; AID 504834
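Luminescence readout: decreased luciferase signal marks inhibited growth of reporter-expressing P. falciparum in infected red cells (2% hematocrit, 0.05% parasitemia final), exposed to compound two generations (96 h, 37 C, 5% CO2).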
NS1 function inh: inhibitors of influenza NS1 protein function. hit rate 0.4% among 270,000. AID 2326. Potency, µM (doses to about 46.1 µM); calls by dose curve; note: actives are rising curves; nearly all actives have a fitted effect of over 50% in size
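A cell-based growth assay was used: compounds that relieve NS1-induced slow growth of budding yeast raise OD600. Assay medium was yeast nitrogen base with ammonium sulphate and -URA supplement, pH 6.0, with 2% galactose.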
CHX counter: affects cycloheximide protein synthesis inhibition readout, counter-screen; cell reporter, cycloheximide protein synthesis inhibition counterscreen; max response, %; hit rate 12% among 300,000; in the data active = max response mostly above about 13%, no sharp cut-off; inactive = mostly below about 14%; note: read at 38.3 µM for the half of the compounds with a filed dose
Of the large screens only hits and unclear results are named; the others gave an inactive call; ! = a repeat was not active. Compounds with a hit are over-represented: about 21% of the library has one in this group of screens. Unless noted, calls come from the whole dose curve; as a rule, active = well fitted curve in the direction sought with a large enough effect; inconclusive = small, poorly fitted or top-dose-only effect, or another doubt; inactive = no such curve, though single readings can be large; an effect the other way counts as inactive or inconclusive.

COc1cccc(CSc2nnnn2-c2ccc(O)cc2)c1	Pf growth 48h 9.3µM, Pf growth 96h inconclusive (no result: NS1 function inh)
Cc1ccc2occ(/C=N/NC(=O)c3ccccc3Br)c(=O)c2c1	Pf growth 96h 4.7µM
CC(C)CCOCC(O)CCC(=O)NNC(=S)Nc1ccccc1 (stereo unspecified)	none
NC(=O)c1cc[n+](Cc2ccccc2Cl)cc1	none (no result: Shiga inhibitor)
Cc1cc(C)n2nc(C(=O)Nc3ccc4c(c3)OCO4)nc2n1	Shiga inhibitor 61, NS1 function inh inconclusive, CHX counter 32
CC1(C)CC(=O)C(Sc2nnc(-c3ccc(O)cc3)n2CC2CCCO2)C(=O)C1 (stereo unspecified)	Pf growth 96h 1µM (no result: Pf growth 48h)
C/C(=N\NC(=O)c1ccccc1)c1ccc(NC(=O)c2cccs2)cc1	Shiga inhibitor 106, CHX counter 23
COCCN(C(=O)COC(=O)c1c(-c2ccccc2)noc1C)c1c(N)n(Cc2ccccc2)c(=O)[nH]c1=O	Pf growth 48h inconclusive, Pf growth 96h 12µM (no result: FBPA Giardia inh)
CC1CCN(CC(=O)N2c3ccccc3Sc3cc4ccccc4cc32)CC1	none (no result: Shiga inhibitor, Pf growth 48h, FBPA Giardia inh, Pf growth 96h, CHX counter)
C/C=C/C(=O)Nc1cccc(C2=NOC3(C2)C[C@@H](C(N)=O)N(C(=O)C(c2ccccc2)c2ccccc2)C3)c1 (stereo partly specified)	Pf growth 48h 12µM, Pf growth 96h 13µM
CC(C)CC(=O)Nc1ccc(OCC(=O)O)cc1	none (no result: Pf growth 96h)
Cc1ccnc(NC(=O)c2ccc(NS(=O)(=O)/C=C/c3ccccc3)cc2)c1	none (no result: Shiga inhibitor, FBPA Giardia inh, NS1 function inh, CHX counter)
COC(=O)C1=C(N)Oc2cc(C)[nH]c(=O)c2C1c1ccccc1OC (stereo unspecified)	none
CCc1ccc(/C=N/Nc2ncnc3nc[nH]c23)cc1	Shiga inhibitor 82.1, CHX counter 40.2
Cc1ccc2nc(NCCc3ccccc3)c3nncn3c2c1	none
CN1CCc2c(sc3c2c(=O)n(-c2cccc(Cl)c2)c2nncn32)C1	none (no result: Shiga inhibitor, Pf growth 48h, FBPA Giardia inh, Pf growth 96h, CHX counter)
Cc1cc2c(cc1C)NC1=C(N2)OC(c2cccc(O)c2)C1=O (stereo unspecified)	CHX counter 7.4
Cc1c(C(=O)NC2CCCc3ccccc32)oc2ccc(S(=O)(=O)N3CCCC3)cc12 (stereo unspecified)	Pf growth 48h inconclusive (no result: Pf growth 96h)
CN(C)C(=O)c1ccc(NC(=O)c2cccnc2)cc1	none
Fc1ccc(NC(=S)Nc2cccc3ccccc23)cc1F	Shiga inhibitor 45.1, Pf growth 48h inconclusive, FBPA Giardia inh inconclusive, CHX counter 45.6
CCCCC[C@]12Cc3ccccc3C(O1)c1c(cc(C)oc1=O)O2	Pf growth 96h 0.67µM
Cc1cc(/C=C2/C(=O)N(C)C(=S)N2C)ccc1N1CCCC1	Shiga inhibitor 93.1, CHX counter 32.0
O=C(/C=C/c1ccc2c(c1)OCO2)Nc1nncs1	Shiga inhibitor 44.6, CHX counter 29.6
COc1cccc2[nH]c(C(=O)NCC3CCCO3)cc12 (stereo unspecified)	FBPA Giardia inh inconclusive
COc1cccc(C(=O)Nc2cccc3ccccc23)c1OC	Shiga inhibitor 27.0, Pf growth 96h inconclusive, CHX counter 19.8
CCOc1cccc(C(=O)Nc2cc(-c3nn4c(C)nnc4s3)ccc2C)c1	none
CC(=O)Nc1ccc(S(=O)(=O)N2CCC3(CC2)OCCO3)cc1	Pf growth 96h 9.3µM (no result: FBPA Giardia inh)
CC(NC(=O)COC(=O)/C=C/c1ccc2c(c1)OCO2)c1ccccc1 (stereo unspecified)	none (no result: Shiga inhibitor, FBPA Giardia inh, NS1 function inh, CHX counter)
CCN(C(=O)COC(=O)CSc1ccc(F)cc1)c1c(N)n(Cc2ccccc2)c(=O)[nH]c1=O	none (no result: Shiga inhibitor, FBPA Giardia inh, NS1 function inh, CHX counter)
CCN1CCN(C(c2ccc(C(F)(F)F)cc2)c2ccc3cccnc3c2O)CC1 (stereo unspecified)	Pf growth 96h inconclusive (no result: Pf growth 48h)
O=C(c1ccc2c(c1)OCCO2)N1CCN(Cc2c(F)cccc2Cl)CC1	Pf growth 48h inconclusive (no result: Shiga inhibitor, FBPA Giardia inh, NS1 function inh, CHX counter)
CC1CCN(CC(=O)Nc2ccccc2C#N)CC1	none (no result: Pf growth 96h)
COc1ccc(COc2cccc3ccc(C)nc23)cc1F	none
O=C(NCCO)/C(=C/c1ccc(Br)cc1)NC(=O)c1cccs1	none
Cc1ccccc1OCCNCC(C)O (stereo unspecified)	FBPA Giardia inh inconclusive, Pf growth 96h 13µM
Cc1c(CNCCc2ccc(Cl)cc2)c(C(=O)O)c(C)n1-c1ccccc1	Pf growth 96h 11.7µM
COCCCn1c(SCC(=O)N2CCCC(C)C2)nnc1-c1ccco1 (stereo unspecified)	Pf growth 96h 0.59µM
Cc1ccc(C(N)=Nc2ccccc2)cc1	CHX counter 16
C[C@@H](NC(=O)C1(c2ccccc2)CCN(C(=O)OC(C)(C)C)CC1)C(=O)N[C@@H](Cc1ccccc1)C(=O)O	Pf growth 48h inconclusive, Pf growth 96h inconclusive
O=C(CCn1c(=S)[nH]c2cc3c(cc2c1=O)OCO3)NCc1cccc(Cl)c1	Pf growth 96h inconclusive (no result: FBPA Giardia inh)
O=C(O)c1ccc(C(=O)O)c(C(=O)O)c1.[NH-][C@@H]1CCCC[C@@H]1[NH-].[Pt]	none (no result: Shiga inhibitor, Pf growth 48h, FBPA Giardia inh, Pf growth 96h, CHX counter)
O=C1NC(=O)C(=Cc2ccc(N3CCOCC3)o2)C(=O)N1	none (no result: NS1 function inh)
O=C(/C=N\O)NCCCNCc1ccccc1	Pf growth 96h 5.9µM
CCC(Cc1ccccc1)NC(=O)c1cc(S(=O)(=O)N2CCCCC2)c[nH]1 (stereo unspecified)	Pf growth 96h 2.9µM
c1ccc(COc2ccc(CNCc3cccnc3)cc2)cc1	Pf growth 96h inconclusive, CHX counter 30
CCNC(=O)COC(=O)c1cc(C)n(-c2ccccc2)c1C	Shiga inhibitor 62, CHX counter 41 (no result: NS1 function inh)
CC[C@@]1(O)C(=O)OCc2c1cc1n(c2=O)Cc2cc3c(O)cccc3nc2-1	none (no result: Pf growth 48h, Pf growth 96h, NS1 function inh)
COC(=O)N1CCN(c2ccc(C)c(C)c2)CC1	CHX counter 23 (no result: NS1 function inh)
O=[N+]([O-])c1cc(/C=N/N/C(=N/c2ccccn2)c2ccccn2)ccc1O	Shiga inhibitor 123.1, Pf growth 96h inconclusive, CHX counter 34.2 (no result: NS1 function inh)
CCn1cc(C(=O)N2CCc3ccccc32)c(=O)c2cc(S(=O)(=O)N(C)C3CCCCC3)ccc21	Pf growth 48h 12µM, Pf growth 96h inconclusive, NS1 function inh inconclusive
CC(C)CN(C(=O)COC(=O)C12CC3CC(CC(C3)C1)C2)c1c(N)n(Cc2ccccc2)c(=O)[nH]c1=O	Pf growth 48h 1.2µM, Pf growth 96h 0.13µM (no result: Shiga inhibitor, FBPA Giardia inh, NS1 function inh, CHX counter)
COc1ccc(C(=O)N2CCc3cc(OC)c(OC)cc3C2)cc1OC	Pf growth 96h inconclusive
CCC(=O)N1CCc2cc(Br)cc(S(=O)(=O)N3CCN(C(=O)c4ccco4)CC3)c21	Pf growth 48h inconclusive
CCOc1ccc(C(C)NC(=O)c2cc(=O)[nH]c3ccccc23)cc1OCC (stereo unspecified)	none
N=c1ccn2c(n1)O[C@@H]1[C@H](O)[C@H](CO)O[C@@H]12	none (no result: Shiga inhibitor, Pf growth 48h, Pf growth 96h, NS1 function inh, CHX counter)
N.N.O=C(O)C1(C(=O)O)CCC1.[Pt]	FBPA Giardia inh 17.7µM! (no result: Shiga inhibitor, Pf growth 48h, Pf growth 96h, CHX counter)
O=C(NCCNC(=O)c1ccc(Cl)cc1Cl)c1cnccn1	Pf growth 96h inconclusive
CC[C@H](C(=O)c1cccs1)C(O)(C(F)(F)F)C(F)(F)F	none (no result: Shiga inhibitor, Pf growth 48h, FBPA Giardia inh, Pf growth 96h, CHX counter)
CCCOc1c(Br)cc(C(=O)OCC(=O)NC2CC2)cc1OC	none (no result: Shiga inhibitor, FBPA Giardia inh, NS1 function inh, CHX counter)
